# In ChEMBL document CHEMBL1201862, “PubChem BioAssay data set” (2004):
# About 2,100 (0.53%) of roughly 400,000 compounds were called active. Not shown: some 14% with an inconclusive outcome. The sample holds actives, similar compounds and a random draw of the others, so the mix is not that of the screen. How the calls were made is not given here.
# Target: Ataxin-2 (Homo sapiens) (UniProt Q99700)
# Test: qHTS for Inhibitors of ATXN expression.
# Format: functional
# Ataxin-2 (Homo sapiens), sequence (Q99700 whole entry): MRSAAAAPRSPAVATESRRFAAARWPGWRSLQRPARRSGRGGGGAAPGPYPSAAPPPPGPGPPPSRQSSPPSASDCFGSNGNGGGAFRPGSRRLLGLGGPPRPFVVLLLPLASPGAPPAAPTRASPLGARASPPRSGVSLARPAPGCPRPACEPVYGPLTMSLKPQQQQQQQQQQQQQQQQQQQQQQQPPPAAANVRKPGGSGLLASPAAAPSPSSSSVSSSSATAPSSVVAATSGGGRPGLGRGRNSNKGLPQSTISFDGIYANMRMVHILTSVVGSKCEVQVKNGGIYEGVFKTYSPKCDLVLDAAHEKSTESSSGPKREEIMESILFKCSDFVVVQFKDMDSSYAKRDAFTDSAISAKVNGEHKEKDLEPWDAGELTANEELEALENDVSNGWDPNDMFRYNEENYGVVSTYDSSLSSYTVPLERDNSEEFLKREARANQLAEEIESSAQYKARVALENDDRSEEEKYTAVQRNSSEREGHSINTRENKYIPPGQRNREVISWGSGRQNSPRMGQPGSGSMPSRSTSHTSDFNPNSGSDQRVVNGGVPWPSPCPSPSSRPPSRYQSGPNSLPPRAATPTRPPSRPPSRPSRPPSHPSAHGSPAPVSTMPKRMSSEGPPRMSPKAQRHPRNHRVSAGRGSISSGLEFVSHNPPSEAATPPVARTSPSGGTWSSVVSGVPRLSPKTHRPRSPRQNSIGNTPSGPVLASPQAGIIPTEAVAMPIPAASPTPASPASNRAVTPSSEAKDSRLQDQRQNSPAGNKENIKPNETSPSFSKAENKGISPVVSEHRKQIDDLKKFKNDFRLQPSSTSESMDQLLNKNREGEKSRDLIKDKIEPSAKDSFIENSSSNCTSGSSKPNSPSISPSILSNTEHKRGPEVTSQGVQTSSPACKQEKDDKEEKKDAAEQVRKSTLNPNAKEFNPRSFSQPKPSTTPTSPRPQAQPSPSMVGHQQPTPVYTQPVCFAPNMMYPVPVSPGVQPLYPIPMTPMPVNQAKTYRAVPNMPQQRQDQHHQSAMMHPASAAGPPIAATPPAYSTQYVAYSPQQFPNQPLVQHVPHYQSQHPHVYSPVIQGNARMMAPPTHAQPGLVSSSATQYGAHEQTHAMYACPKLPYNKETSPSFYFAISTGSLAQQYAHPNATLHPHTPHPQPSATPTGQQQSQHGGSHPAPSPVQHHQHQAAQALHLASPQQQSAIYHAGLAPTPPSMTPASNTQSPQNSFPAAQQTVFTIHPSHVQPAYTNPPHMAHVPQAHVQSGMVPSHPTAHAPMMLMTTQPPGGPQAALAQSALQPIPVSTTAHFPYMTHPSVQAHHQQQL
row,Structure (SMILES),Potency
1,CCN(CC)CCn1c(-c2ccccc2)cs/c1=N\c1ccccc1,15.8 µM (active)
2,N=c1c2c(ncn1Cc1ccco1)Oc1ccc3ccccc3c1C2c1ccccc1 (stereo unspecified),12.6 µM (active)
3,COc1ccccc1CCNC(=O)CCNS(=O)(=O)c1ccc(NC(C)=O)cc1,inactive
4,CC(C)[C@H](NC(=O)OC(C)(C)C)c1nnc(S(=O)(=O)Cc2c(F)cccc2Cl)o1,22.4 µM (active)
5,CCN(CC)c1ccc2cc(-c3nc4ccccc4[nH]3)c(=O)oc2c1,inactive
6,COc1ccc(CC(=O)Nc2cccc(-c3nnc(-c4ccccc4)o3)c2)cc1OC,10 µM (active)
7,CCOC(=O)c1c(SCC(=O)Nc2nccs2)nc(C)c(C)c1C,inactive
8,CCCCOc1ccc(Br)cc1/C(C)=N/NC1=NCCN1,22.4 µM (active)
9,O=[N+]([O-])c1ccc(Cl)cc1N/N=C/c1ccncc1,inactive
10,Cc1nc2nc(SCC(=O)O)nn2c(C)c1Cc1ccccc1Cl,inactive
11,Cc1ccc(N=C(S)NCCc2c[nH]c3ccccc23)c(C)c1,inactive
12,COc1ccc(C2C3=C(CCCC3=O)N(CC(=O)O)C3=C2C(=O)CCC3)cc1Br,inactive
13,CC1CCN(S(=O)(=O)c2ccc3c4c2CC(=O)N4CC(C)S3)CC1 (stereo unspecified),31.6 µM (active)
14,C/C(=N/NC(=O)c1sc(NS(=O)(=O)c2ccccc2)nc1C)c1sc(N)nc1C,inactive
15,O=C(NCc1ccccn1)c1cc2ccccn2n1,inactive
16,CCCc1c(-c2ccc(O)cc2)nn(-c2ccc(O)cc2)c1-c1ccc(O)cc1,25.1 µM (active)
17,CC(C(=O)NCC1CCCCC1)N(C)CC(=O)Nc1ccc(N2CCOCC2)cc1 (stereo unspecified),inactive
18,Cc1c(C)c2cc(Cl)c(O)c(CN(C)C)c2oc1=O,inactive
19,Brc1cccc(CSc2nnc(-c3ccncc3)o2)c1,inactive
20,O=C(C1=NN(c2ccccc2)C2C(=O)N(c3cccc(Cl)c3)C(=O)C12)c1ccccc1 (stereo unspecified),inactive
21,Cc1[nH]c(N=Nc2ccccc2)nc1N=Nc1ccccc1,20 µM (active)
22,CC1CCCCN1CCCNC(=O)c1[nH]c2ccccc2c1Sc1ccc(Cl)cc1 (stereo unspecified),39.8 µM (active)
23,Cc1nn(-c2ccccc2)c(C)c1C(=O)OCC(=O)Nc1ccccc1Cl,inactive
24,CCN(CC)CCCNc1cc(C)c(C#N)c2nc3ccccc3n12,inactive
25,CC(CCc1ccccc1)NC(=O)C1CCC1 (stereo unspecified),inactive
26,CCOC(=O)c1[nH]c2ccc(Cl)cc2c1NC(=O)/C=C/c1ccc2c(c1)OCO2,44.7 µM (active)

row,Structure (SMILES),Potency
1,O=C(CCCCCn1c(=S)[nH]c2ccc(N3CCOCC3)cc2c1=O)NCc1ccccc1,inactive
2,Cc1ccsc1CN(C)CC(=O)NCC(=O)Nc1ccc(F)cc1,inactive
3,Cc1cc(C)c2ccc(N)nc2c1O,39.8 µM (active)
4,O=S(=O)(Nc1cccc(-c2nc3cccnc3s2)c1)c1ccc2c(c1)CCCC2,inactive
5,CCN(CC)c1ccc2c(Cl)c(Br)c(=O)oc2c1,inactive
6,Cc1c(-c2ccccc2)cnc2c(C)cccc12,inactive
7,COc1cccc(C(=O)Nc2nnc(-c3ccc(Cl)cc3)o2)c1,35.5 µM (active)
8,NC(=O)c1c(NC(=O)c2ccc(S(=O)(=O)N3CCOCC3)cc2)sc2c1CCCCC2,inactive
9,COc1ccc(C2C3=C(CCCC3=O)N(CC(=O)O)C3=C2C(=O)CCC3)cc1Cl,inactive
10,C[C@@H](C[C@@H](O)[C@H](O)C(C)(C)O)[C@@H]1CC[C@]2(C)C3=CC[C@H]4C(C)(C)C(=O)CC[C@]4(C)[C@H]3CC[C@@]12C,39.8 µM (active)
11,CC(O)CNCCCCOc1ccc(OCc2ccccc2)cc1 (stereo unspecified),inactive
12,COc1ccc(NC(=O)CSc2nc3ccc(Nc4nc(N5CCOCC5)nc(N5CCOCC5)n4)cc3s2)cc1,15.8 µM (active)
13,CC[C@H]1C(c2ccc(F)cc2)=NN(c2ccccc2)[C@@H]1CO,inactive
14,COc1ccc2oc(=O)c(C(=O)NC3CCCCCC3)cc2c1,inactive
15,N#Cc1c(-c2ccccc2Cl)c2c([nH]c1=O)-c1ccccc1OC2,inactive
16,COCOCCn1cc(CN2CCS(=O)(=O)N(Cc3ccc(-c4ccc(Cl)c(Cl)c4)cc3)C(C)C2=O)nn1 (stereo unspecified),22.4 µM (active)
17,Brc1ccc(C2=CC(c3ccco3)n3ncnc3N2)cc1 (stereo unspecified),inactive
18,O=C(Nc1ccc(Cl)cc1)/C(=C/c1cccc(O)c1)c1nc2ccccc2s1,12.6 µM (active)
19,COc1ccccc1C1CN(c2ccccc2)N=C1c1cccs1 (stereo unspecified),inactive
20,COc1ccc(-n2nc3c(N4CCCC(C(=O)NCCc5ccccc5C)C4)nnc(C)c3c2C)cc1 (stereo unspecified),20 µM (active)
21,COc1cc(/C=C(\CC(=O)O)c2nc3ccccc3s2)cc(OC)c1O,inactive
22,O=C(N/N=C/c1c(O)ccc2ccccc12)c1ccc(Br)o1,inactive
23,Cc1ccc(NS(=O)(=O)c2ccc(C(=O)N3CCN(c4ncccn4)CC3)cc2)cc1,inactive
24,CCOc1ccc(S(=O)(=O)N(CC)CC(=O)N2CCCC2)cc1C,inactive
25,Cc1cccn2c(=O)c3cc(C(N)=S)c(=N)n(CCCOC(C)C)c3nc12,inactive
26,O=S(=O)(NCCc1ccc(F)cc1)c1cccc2cccnc12,inactive

row,Structure (SMILES),Potency
1,NC(=O)c1cc2ccc(O)cc2o/c1=N\c1ccccc1,inactive
2,Cc1ccc(NC(=O)CNc2ccccc2CN(C)C2CCCCC2)cc1,inactive
3,COc1ccc(NC(=O)NS(=O)(=O)c2ccc(C)cc2)cn1,inactive
4,CCc1ccccc1N1CC(c2nnc(NC(=O)c3ccco3)s2)CC1=O (stereo unspecified),inactive
5,CCN=C(S)N(CCc1c(C)[nH]c2ccc(C)cc12)Cc1cccnc1,inactive
6,O=C(Nc1ccc(N2CCN(C(=O)c3ccco3)CC2)cc1)c1cc(Br)ccc1Cl,35.5 µM (active)
7,Cc1cccn2c(=O)c3cc(C#N)c(=O)n(Cc4cccnc4)c3nc12,inactive
8,Cc1cccc(NS(=O)(=O)c2ccc3nc(O)cc(C(=O)OC(C)C(=O)Nc4ccc([N+](=O)[O-])cc4)c3c2)c1 (stereo unspecified),inactive
9,Cc1ccc(-c2nc3sc(CCNC(=O)c4ccc(Br)o4)c(C)n3n2)cc1,35.5 µM (active)
10,CCCc1nc2ccc(C(=O)OC)cn2c1Cc1ccccc1C(F)(F)F,39.8 µM (active)
11,COc1cc(C2Nc3ccc4ccccc4c3C3=C2C(=O)CC(C)(C)C3)ccc1OCC(=O)O (stereo unspecified),inactive
12,CC(Nc1nc(-c2ccc(F)cc2)cs1)c1nc2cc(Cl)c(Cl)cc2n1CCCO (stereo unspecified),39.8 µM (active)
13,O=c1c(-c2nc3ccccc3s2)cccn1Cc1ccccc1,inactive
14,CCOC(=O)C1CCN(S(=O)(=O)c2ccc3c4c(cccc24)C(=O)N3CC)CC1,inactive
15,NS(=O)(=O)c1ccc(S(=O)(=O)c2ccccc2)nc1,inactive
16,CCOc1ccc(CCNC(=O)c2cccc(NC3=NC4CS(=O)(=O)CC4S3)c2)cc1 (stereo unspecified),inactive
17,COc1ccc(C(=O)N/N=C\c2coc3ccccc3c2=O)cc1,inactive
18,O=C(CSc1nc(O)c2ccccc2n1)Nc1ccc(N2CCOCC2)c(Cl)c1,inactive
19,C=CCNC(=O)/C(C#N)=C/c1c(N2CCN(c3cccc(Cl)c3)CC2)nc2c(C)cccn2c1=O,inactive
20,Cc1cc(NS(=O)(=O)c2ccc(NC(=O)c3cc4cc(Br)ccc4oc3=O)cc2)no1,inactive
21,CCc1c(C)c2cc3c(c(C)c2oc1=O)OCN(CCc1ccccc1F)C3,inactive
22,Cc1cc(NC(=O)Nc2ccc(Cl)cc2)n(-c2ccccc2)n1,inactive
23,COc1ccc(OC)c(/C=C/C(=O)N(C)CC(=O)Nc2cc(C)ccc2C)c1,inactive
24,Cc1nc(SCC(=O)Nc2nc3ccccc3s2)c(C#N)c(C)c1C,inactive
